# This is part of a sample that, as a whole, favours compounds with a hit. Of some 83,000 tested, about 20% had one in any assay.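 Interpretation: 100, growth as untreated; towards 0, rising growth inhibition; 0, no net growth; 0 to -100, cell death. Compounds scoring below 10 were considered active.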 A number with no mark means an inactive call. Calls of active or inactive are those of the source.
# System: UO-31 renal
# Assay: NCI-60 one-dose screen, 48 h (100 = growth as untreated, 0 = no growth, -100 = all killed)
# Conditions: 10 µM
# Experimental: Growth inhibition of the UO-31 human tumor cell line is measured as a screen for anti-cancer activity. Cells are grown in 96 well plates and exposed to the test compound for 48 hours. Compounds are tested at a single concentration, which is 10^-5 M for most compounds. The reported endpoint is percent growth (GI% or GIPRCNT), where numbers from 0 - 100% represent growth inhibition, and numbers from -100% - 0 represent cell death. For example, a value of 40 represents 60% growth inhibition. A value of 0 means no net growth occurred over the course of the experiment. A value of -40 indicates 40% of cells at the beginning of the experiment died by the end of the experiment. A value of -100 means all cells are dead at the end of the experiment.
# NCI-60 Human Tumor Cell Lines Screen was performed using the standard one-dose NCI protocol, which is described in more detail at https://dtp.cancer.gov/discovery_development/nci-60/default.htm.
# Compounds with GIPRCNT values below 10 were considered active. Activity score was based on GIPRCNT using the following formula: […]
# Score is 0 for GIPRCNT values of 100 or above, 50 for GIPRCNT values of 0, and 100 for GIPRCNT values of -100.
row,Compound,growth
1,COc1cnc2c(c1)C(=O)c1c-2n(CCCNC(C)C)c(=O)c2cc(OC)c(OC)cc12,29.5%
2,N#Cc1c(-c2ccc(Cl)cc2)cc(-c2ccccc2)nc1OCc1ccccc1,65.6%
3,COc1ccc(CN2[C@@H](C(=O)NCc3ccc(C(=O)NO)cc3)Cc3c([nH]c4ccccc34)[C@@H]2C)cc1,36%
4,CO[C@H]1CSS[C@@H]1Cn1nc(-c2ccc(Oc3ccccc3)cc2)c2c(N)ncnc21,17.7%
5,Brc1ccc(/C=C/c2n(Cc3ccc4ccccc4c3)c3ccccc3[n+]2Cc2ccc3ccccc3c2)cc1,44.6%
6,CN1CCCN(Cc2ccc(C(=O)Nc3cccc(Nc4ccc5cc(O)ccc5n4)c3)cc2C(F)(F)F)CC1,91.7%
7,Cn1cc(/C=N/Nc2cccc(Cl)n2)c2ccccc21,40.7%
8,O=C(Cn1cc(CSc2nnc3oc4ccccc4n23)nn1)Nc1cccc(Cl)c1,55.3%
9,COc1cc(C2CC(c3ccc(C)cc3)=Nc3c(N)nc(N)nc3N2)ccc1Oc1nc(Nc2ccc(F)cc2)nc(N(C)C)n1 (stereo not given),53.3%
10,OCCNc1oc(-c2ccccc2)nc1[P+](c1ccccc1)(c1ccccc1)c1ccccc1,71.8%
11,C/C(=N\NC(N)=S)c1ccc(Nc2nc(SC(C)C)nc(-c3ccccc3)c2C#N)cc1,77.5%
12,COc1ccccc1[C@H]1C(C(=O)c2ccc(O)cc2)C2(N[C@@H]1c1ccccc1)C(=O)Nc1ccc(Br)cc12 (stereo not given in full),27.9%
13,COc1ccc(-c2cc(-c3cc(C(=O)c4ccc(Br)cc4)n4ccc(C)cc34)nc(N)c2C#N)cc1,64.3%
14,CCCS(=O)(=O)c1oc(-c2ccc(F)cc2)nc1S(=O)(=O)c1ccc(F)cc1,-100% (active)
15,CCOC(=O)CNC(=O)CN(Cc1ccccc1)C(=O)[C@@]1(C)CCC[C@]2(C)[C@H]3C[C@H]4C(C(C)C)=C[C@]3(CC[C@H]21)[C@@H]1C(=O)OC(=O)[C@@H]14,65.5%
16,CN1CCc2c(sc3ncnc(N/N=C/c4ccc5ccccc5c4)c23)C1,60.5%
17,CCOC(=O)C1=C(N)N(c2ccc(Cl)cc2)C2=C(C(=O)CC(C)(C)C2)C1c1ccc(N2CCOCC2)cc1 (stereo not given),85.3%
18,CS(=O)(=O)Nc1ccc(-c2ccc3c(c2)ncn3-c2ccc(NC(=O)Nc3ccc(Br)cc3)cc2)cc1,2.62% (active)
19,C=C1CCC2C3(C)COC(c4c(F)cccc4F)OC3CCC2(C)C1C/C=C1/C(=O)OCC1O (stereo not given),-91.6% (active)
20,O=C1NC(=NC23CC4CC(CC(C4)C2)C3)N/C1=C\c1ccc2ncccc2n1,-15.8% (active)

row,Compound,growth
1,COc1cccc(/C=N/NC(=O)c2ccc3nc(-c4ccc(Cl)cc4)[nH]c3c2)c1O,-2.17% (active)
2,CN1CCN(c2ccc(C(=O)/C=C/c3cc(Br)ccc3F)cc2)CC1,44.2%
3,Clc1cccc(N/N=C/c2c[nH]c3ccccc23)n1,10.4%
4,COC1=C[C@@]23CCC(=O)N2CCc2cc4c(cc2[C@H]3[C@H]1OC(=O)C(C)(C)O)OCO4,87.5%
5,CO[C@@H]1CSSC1Cn1nc(-c2ccc(Oc3ccccc3)cc2)c2c(N)ncnc21 (stereo not given in full),21.3%
6,O=C(c1ccc(O)cc1)C1[C@H](c2ccc(Br)cc2)[C@@H](c2ccccc2)NC12C(=O)Nc1ccc(Br)cc12 (stereo not given in full),-27.3% (active)
7,O=C(Cn1nc(-c2ccccc2)ccc1=O)NN1C(=O)c2ccccc2C1=O,85.8%
8,COc1cc2c3c(n(CCCNC(C)C)c(=O)c2cc1OC)-c1nc2c(cc1C3=O)OCO2,-97% (active)
9,O=C(NO)c1ccc(CNC(=O)[C@H]2Cc3c([nH]c4ccccc34)[C@H](c3ccc(Cl)cc3)N2)cc1,21.8%
10,O=C1c2ccccc2C(=O)c2c1c(C(=O)c1ccc(Cl)cc1)n1c2ccc2c3ccccc3ccc21,69.8%
11,CCCn1c(=O)c2[nH]c(-c3ccc(OCc4nc5ccc(C#N)cc5[nH]4)cc3)nc2n(CCC)c1=O,67.8%
12,COc1cccc(C(N)=Nc2ccc(OCCCCCCn3cncn3)cc2)c1,45.4%
13,Cc1ccc(/C=C(\C#N)n2nnc3c(F)cccc32)cc1,15.2%
14,CC(C)CCSc1nc(NC2CC2)c(C#N)c(-c2ccc(C(C)C)cc2)n1,103%
15,O=C(CSc1nnc(-c2c[nH]c3ccccc23)n1-c1ccccc1)Nc1ccc(C(=O)/C=C/c2cccc([N+](=O)[O-])c2)cc1,42.9%
16,CCCn1c(O)c(N=Nc2nc(-c3cc4ccccc4oc3=O)cs2)c2cc(Br)ccc21,85.1%
17,O=C(CSc1nnc(-c2c[nH]c3ccccc23)n1-c1ccccc1)Nc1ccc(C(=O)/C=C/c2ccc(Br)cc2)cc1,52.9%
18,COC[C@@H](CC(C)C)N=C1NC(=O)/C(=C/c2ccc3ncsc3c2)N1,-12.7% (active)
19,Clc1ccc(/C=N/Nc2ncnc3sc4c(c23)CCN(Cc2ccccc2)C4)cc1,22.1%
20,CCCn1c(=O)c2[nH]c(-c3ccc(OCc4nc5ccc(C(F)(F)F)cc5[nH]4)cc3)nc2n(CCC)c1=O,52.1%
